Test results reported in PubChem BioAssay (NCI).
Compounds without any hit were thinned out: in the full panel of roughly 83,000, 20% have a hit.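 Assay: single dose, 48 h. Readout: percent growth (0 = no net growth; negative = cell death). Active: <10.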 Values without a mark were called inactive. Activity calls are given as the source filed them.

How the values were obtained:
Test in all cases: NCI-60 one-dose screen, 48 h (100 = growth as untreated, 0 = no growth, -100 = all killed)
Conditions in all cases: 10 µM unless noted
[1] = test system: SR leukemia
[2] = test system: RPMI-8226 leukemia
[3] = test system: OVCAR-8 ovarian
[4] = test system: OVCAR-5 ovarian
[5] = test system: SK-OV-3 ovarian
[6] = test system: IGROV1 ovarian
[7] = test system: OVCAR-3 ovarian
[8] = test system: HS 578T breast
[9] = test system: NCI/ADR-RES ovarian
[10] = test system: OVCAR-4 ovarian

Row | SMILES | growth [1] | growth [2] | growth [3] | growth [4] | growth [5] | growth [6] | growth [7] | growth [8] | growth [9] | growth [10] [%]
1 | Cc1ccc(-c2nc(/C=C3/C(=O)Nc4ccccc43)c3ccccn23)cc1 | 73.4% | 79.3% | 82% | 80.5% | 92.6% | 22.9% | 119% | 85.7% | 75.6% | 
2 | O=C1COCCN1c1ccc(Nc2nc(Cl)nc(OCc3cn(Cc4ccccc4)nn3)n2)cc1 | 8.29% (active) | 67.9% | 79.6% | 105% | 88.8% |  |  | 85.3% | 101% | 83
3 | CCN1C(=O)N(CC)C2C1NN=c1s/c(=C\c3cccc([N+](=O)[O-])c3)c(=O)n12 (centres undefined) | 12.7% | 22.8% | 6.8% (active) | 33% | 38.3% | 22.6% | 1.4% (active) | 17.6% | 9.2% (active) | 
4 | C#CCOc1cccc(Nc2ncnc3c(NC(=O)C=C)cccc23)c1 | 9.57% (active) | -10% (active) | 4.27% (active) | 88% | 49% |  |  | 25% | 18.1% | 73.9
5 | CCOC(=O)c1c(C)nc2c(c1N)CC(=O)N2Cc1cc(F)cc(Cl)c1 | 75.3% | 71.7% | 95.9% | 97.5% | 115% | 102% |  | 108% | 81.2% | 
6 | C=C1C(=O)O[C@H]2[C@H]1CC/C(COC(=O)NCc1cc[nH]c1)=C\CC[C@@]1(C)O[C@@H]21 | 4.94% (active) | 30.2% | 70.8% | 50.5% | 75.7% | 15.5% |  | 63% | 90.6% | 
7 | Cn1cc(-c2csc(-c3ccc(Cl)cc3)n2)c2cccnc21 | 0.516% [100 µM] (active) | -24.4% [100 µM] (active) | 13.5% [100 µM] | -49.3% [100 µM] (active) | -57.1% [100 µM] (active) | -21.5% [100 µM] (active) | -75.7% [100 µM] (active) | 9.04% [100 µM] (active) | -35.5% [100 µM] (active) | 
8 | COc1ccc2cc(C(=O)c3coc4ccc(O)cc34)ccc2c1 | 78.9% | 91.5% | 106% | 103% | 77.2% | 85.2% | 100% | 112% |  | 
9 | CCOC(=O)C1=C(NC)OCC1=O | 93.6% | 99.6% | 98.6% | 115% | 110% | 113% | 109% | 94.7% | 105% | 
10 | COc1ccc(C2c3sc4c(F)cccc4c3Oc3nc[nH]c(=O)c32)cc1 (centres undefined) | 75.9% | 69.3% | 89% | 83.6% | 97.4% | 45.7% | 88.5% | 83.1% | 84.4% | 
11 | CC(=O)Nc1nc2ccc(NS(=O)(=O)c3cccc4c(N(C)C)cccc34)cc2[nH]1 | 24.8% | 43.3% | 85.4% | 84.4% | 88.1% | 51.5% | 41.1% | 52.3% | 97.7% | 
12 | O=C(CSc1nc2sc3c(c2c(=O)n1-c1ccccc1)CCCCC3)N/N=C/c1ccc(F)cc1 | 11.3% | 66% | -17.9% (active) | 41.8% | 73.4% | 62.1% | -33.8% (active) | -13.9% (active) |  | 
13 | CO/N=C(/C)c1ccc(NC(=O)CSc2nnc(-c3ccncc3)n2-c2ccccc2)cc1 | 99.6% | 80.8% | 1.47% (active) | 79.5% | 24.1% | 33.4% | 29.3% | -0.835% (active) | 0.0208% (active) | 
14 | CCn1cc(C(=O)N/N=C/c2cccs2)c(=O)c2cc(F)c(N3CCNC(C)C3)c(F)c21 (centres undefined) | -4.21% (active) | -36.6% (active) | 43.8% | 67.2% | 90.3% | 67% | 68.7% | 86% | 67.9% | 
15 | N=C(N)c1ccc(-c2ccc(-c3ccc(F)cc3)o2)o1 | -8.15% (active) | -2.26% (active) | 5% (active) | 58.4% | 28.1% | 44.9% | 7.31% (active) | 30.5% | 22.6% | 
16 | Cc1nc2ncnc(Cl)c2[nH]1 | 98.3% | 82.4% | 95.4% | 109% | 105% | 106% | 108% | 110% | 108% | 
17 | Cc1nc2c(=O)[nH]c(SCC(=O)Nc3cccc(F)c3)nc2[nH]c1=O | 132% | 110% | 103% | 103% | 115% | 108% | 111% | 101% | 107% | 
18 | CC1(C)c2[nH]c3ccccc3c2C[C@]2(C)[C@H]3CC=C4[C@@H]5C[C@@](C)(C(N)=O)CC[C@]5(C)CC[C@@]4(C)[C@]3(C)CC[C@@H]12 | 34.3% | 38.3% | 50.8% | 102% | 70.1% | 74.4% | 58.3% | 91.5% | 67.5% | 
19 | Cc1ccccc1/C=C1\CN(C(=O)OC(C)(C)C)C/C(=C\c2ccccc2C)C1=O | 8.93% (active) | -23.7% (active) | 17.1% | 51.1% | 74.9% | 26% | -30.9% (active) | 31.2% | 15.7% | 
20 | COc1cc(CNS(=O)(=O)c2ccc(C)cc2)ccc1OCc1cn(-c2ccc(Br)cc2)nn1 | 100% | 87.2% | 102% | 108% | 75.3% | 103% | 112% | 95.6% | 104% | 
21 | CC(C)(C)[Si](C)(C)O[C@H]1C(=O)C=CN2CC=C[C@@H]12 | 81.8% [100 µM] | 115% [100 µM] | 97% [100 µM] | 94.4% [100 µM] | 101% [100 µM] | 114% [100 µM] | 103% [100 µM] | 95.3% [100 µM] | 106% [100 µM] | 
22 | Clc1ccc2c(c1)N(c1ncnc3ccc(-c4cnc5[nH]ncc5c4)cc13)CC2 | 24.3% | 16.9% | 30% | 20.3% | -1.55% (active) | 0.128% (active) | 24.5% | -17% (active) | 40.4% | 
23 | Cc1c(-n2nnc(-c3nc4ccccc4s3)c2N)c(=O)n(-c2ccccc2)n1C | 103% | 105% | 102% |  | 97.8% |  | 107% | 100% | 92.5% | 105
24 | CCn1c(=S)[nH]c2c(=O)n(C)c(=O)n(C)c21 | 110% | 101% | 101% |  | 107% | 102% | 121% | 160% | 103% | 114
25 | CS(=O)(=O)C1=CN(CCO)C(=O)N2CCCN=C12 | 115% | 119% | 108% |  | 97.5% | 102% | 105% | 97% | 106% | 115
26 | CC(C)n1cnc2c(=S)nc[nH]c21 | 74.8% | 72.9% | 109% |  | -99.9% (active) | 114% | 105% | 108% | 133% | 124
27 | CC(=O)Cc1nsc(NC(=O)c2cc(-c3cc(Cl)cc(Cl)c3)oc2C)n1 | 98.3% | 93.5% | 97.8% |  | 99.2% | 102% | 106% | 102% | 103% | 104
28 | N#CC1=C(N)Oc2c(sc3c(F)cccc23)C1c1ccc(F)cc1 (centres undefined) | 30.6% | 18.1% | 21.4% |  | 31.8% | 33.9% | 10.9% | 24.6% | 4.36% (active) | 60.8
29 | CCCNC(=O)Oc1ccc(/C(=C(/C)Cc2ccc(OC)cc2)c2ccc(OCCCN(C)C)cc2)cc1 | 8.47% (active) | 77.3% | 86.5% |  | 98.3% | 91.1% | 94.3% | 72.3% | 79.1% | 85.2
